Compounds with a hit are over-represented: about 3.7% of the library has one in this group of screens.
CHT block: inhibits the human high affinity choline transporter | B-score at 10 µM | CHT-expressing cells, membrane potential dye, choline response; active compounds read low | Q9GZV3 | actives 0.86% (n = 310,000);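 active = B-score over 3 SD under the library average, and starting fluorescence ratio not unusually high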;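 note: choline stimulus applied at its EC90 after an EC20 pre-addition; B-score computed on integrated fluorescence ratio after choline addition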
GPR7 antag: antagonists of human GPR7 (neuropeptides B/W receptor 1). P48145. GPR7-expressing cells, fluorescence antagonist assay. inhibition, % at 4.4 µM. actives 1.1% (n = 290,000). AID 1861; in the data active = inhibition above about 16%, passing the limit was not always enough;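 note: cells stimulated with the agonist NPW; 0% = agonist with vehicle and 100% = vehicle without agonist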
Target sequence (P48145 whole entry, looked up): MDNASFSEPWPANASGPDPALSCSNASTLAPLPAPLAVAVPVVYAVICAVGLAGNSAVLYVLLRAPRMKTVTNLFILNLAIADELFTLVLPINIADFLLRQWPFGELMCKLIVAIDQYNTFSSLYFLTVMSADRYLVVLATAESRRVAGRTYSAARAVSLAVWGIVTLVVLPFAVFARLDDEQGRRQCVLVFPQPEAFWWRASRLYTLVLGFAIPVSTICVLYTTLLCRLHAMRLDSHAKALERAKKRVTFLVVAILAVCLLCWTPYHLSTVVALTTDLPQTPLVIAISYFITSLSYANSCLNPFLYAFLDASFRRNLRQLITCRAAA
TMEM16A inh: mouse TMEM16A channel inhibition, primary screen. Q8BHY3. HEK293 TMEM16A/YFP iodide influx fluorescence, ionomycin. normalized B-score (activity score, 25-100; higher = stronger inhibition) at 10 µM. actives 1.2% (n = 310,000). AID 588511;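 active = ratio plate-corrected score three or more library SD toward inhibition, starting fluorescence score within five deviations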;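 note: score derived from kinetic fluorescence span divided by baseline fluorescence per well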
CHT allo act: allosterically activates the human high affinity choline transporter; AID 488977; CHT-expressing cells, membrane potential dye, choline EC20; active compounds read high; LV-AA mutant CHT in HEK293 cells; B-score at 10 µM; actives 0.49% (n = 310,000); Q9GZV3;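 active = initial fluorescence not abnormally high and integrated response B-score, plate-corrected, over 3 SD above library mean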
Kir21 block: blocks the mouse Kir2.1 inward-rectifier potassium channel. HEK293-Kir2.1, FluxOR thallium flux fluorescence; active compounds read low. B-score at 10 µM. actives 0.85% (n = 310,000);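 active = fluorescence ratio B-score at or below minus 3 SD of library scores, with starting-brightness B-score within 2 SD, cut at about -4.2 in these data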;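 note: channel flux triggered by added potassium and thallium sulfate stimulus; B-score of peak minus minimum fluorescence over baseline after thallium stimulus; more negative B-score means stronger Kir2.1 block with less thallium influx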
TMEM16A act: mouse TMEM16A channel activation, primary screen. Q8BHY3. HEK293 TMEM16A/YFP-H148Q/I152L, iodide quench fluorescence; active compounds read low. B-score at 10 µM. actives 0.3% (n = 340,000). AID 623877;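 active = fluorescence-ratio B-score plate-corrected deviation score at least 3 library SD below zero, with starting fluorescence score within 5 deviations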;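 note: channel opened by trigger with iodide after compound preincubation; score built on the fluorescence ratio of max minus min over baseline; more negative score means more quench and so TMEM16A activation or potentiation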
TMEM16A reconf: reconfirmed blocker of mouse TMEM16A calcium-activated chloride channel | AID 652189 | shares compounds with TMEM16A inh | actives 39% (n = 2,300) | HEK293 TMEM16A/YFP-H148Q, iodide quench fluorescence; ionomycin added to raise cell calcium | inhibition, % at 10 µM;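 active = mean duplicate percent inhibition, scaled so buffer wells are 0 and the reference blocker 100, over three buffer SD above buffer mean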
TMEM16A Ca cntr: alters calcium mobilization in TMEM16A HEK293 cells, counter-screen; shares compounds with TMEM16A inh; TMEM16A/YFP HEK293, Fluo4 calcium mobilization; calcium response (% of ionomycin), % at 10 µM; actives 2% (n = 2,300);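 active = duplicate-averaged calcium signal over 20% of the ionomycin maximum, relative to buffer baseline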;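 note: each well's signal is peak minus trough fluorescence divided by its pre-addition baseline; 0% = buffer wells and 100% = ionomycin wells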
YFP-HEK293 quench: parental YFP-HEK293 iodide quench counter-screen activity | shares compounds with TMEM16A inh | ionomycin | YFP ratio F(max-min)/F0 at 10 µM | 2,300 tested, under 10 active;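 active = yellow fluorescent protein signal ratio exceeding the buffer control mean by over 5 SD of those controls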;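 note: ratio is mean of duplicate wells from kinetic YFP trace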
ClC-1 rat inh: blocks the rat ClC-1 voltage-dependent chloride channel; shares compounds with TMEM16A inh; ratio percent, % at 10 µM; 2,300 tested, under 10 active; CHO ClC-1-YFP, iodide influx fluorescence quench; iodide control reads 0, buffer control 100;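 active = duplicate-mean ratio percent above the mean of iodide-only control wells, which defines zero, plus 5 of their SD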;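 note: higher percent means stronger block of ClC-1 iodide influx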
* hit, by the source's call; i = inactive; · = not tested or not shown.

SMILES	CHT block	GPR7 antag	TMEM16A inh	CHT allo act	Kir21 block	TMEM16A act	TMEM16A reconf	TMEM16A Ca cntr	YFP-HEK293 quench	ClC-1 rat inh
COc1c(C)cc(Br)cc1C(=O)Nc1ccc(Cc2ccncc2)cc1	i	3	100*	i	0.07	i	i	i	-0.9	-10
COc1ccc(Nc2nc(-c3ccccc3)nc3ccccc23)c(OC)c1	i	-13	i	i	-0.02	i	·	·	·	·
Cc1ccc(C(=O)CSc2nc(C(C)C)nc3ccccc23)cc1	i	-6	100*	i	-3.2	i	i	i	-0.97	-13
CC(=O)Oc1ccc(C(=O)Nc2nnc(C)s2)cc1	i	-13	i	i	-0.06	i	i	i	-0.97	-13
O=S(=O)(c1ccc(Cl)cc1)N1CCCC1c1nc(-c2ccc(Cl)cc2)no1 (stereo unspecified)	i	-22	i	i	-1.1	i	·	·	·	·
Cc1ccc(S(=O)(=O)Nc2ccc(Cl)cc2C(=O)c2ccccc2)cc1	i	-14	25*	i	-1.7	i	i	i	-0.86	-6
COc1ccc(OC)c2sc(N(CCCN(C)C)C(=O)CCS(=O)(=O)c3ccccc3)nc12	i	·	i	i	-3.3	i	·	·	·	·
COc1cccc(CNS(=O)(=O)c2ccc3c(c2)CC(C)N3C(=O)C2CC2)c1 (stereo unspecified)	i	13	i	i	0.31	i	·	·	·	·
CC(C)(C)c1ccc(C2(C)NC(=O)NC2=O)cc1 (stereo unspecified)	i	8	i	i	-0.03	i	·	·	·	·
O=C(Oc1ccc(Cl)c2ccccc12)N1CCCCC1	i	-11	25*	i	0.01	i	i	i	-0.88	-12
CCN(CC)CCCNC(=O)c1cc2nc(-c3ccccc3)cc(C(F)(F)F)n2n1	i	-11	100*	i	-0.15	i	i	i	-1.1	-10
COc1ccc(-c2cc3nc4n(c(=O)c3s2)CCC4)cc1	i	-6	i	i	-1.3	i	·	·	·	·
C[C@@H](C(=O)Nc1ccc2ccccc2c1)[C@H]1C[C@]1(C)[C@H](NC(=O)c1cnccn1)c1ccccc1	i	0	i	i	0.11	i	i	i	-1.2	-9
COc1ccc(OC)c(/C=C2/Sc3ccccc3C2=O)c1	i	-3	i	i	-0.1	i	i	i	-1.1	6
CCn1c(SCC(=O)Nc2nc(-c3ccccc3)cs2)nnc1-c1ccccc1O	i	0	100*	i	-0.29	i	36%*	i	-0.83	-3
COc1ccc(C)cc1NC(=O)NCCC1=CCCCC1	i	-13	100*	i	-0.72	i	i	i	-0.87	-5
CN1CCN(C(=S)C(=O)Nc2ccc(Br)cc2)CC1	i	4	i	i	1.1	i	·	·	·	·
CCOC(=O)c1ccccc1N/C=C/C(=O)c1ccccc1	i	6	100*	i	0.31	i	i	i	-1.1	-11
COC(=O)c1sccc1NC(=O)CSc1cc(Cl)ccc1Cl	i	-9	i	i	-0.7	i	·	·	·	·
O=C(Nc1ccc2c(c1)OCO2)N1CCN(C(=O)C2CCCO2)CC1 (stereo unspecified)	i	-9	25*	i	0.37	i	i	i	-1.1	-4

Screens from PubChem.
